Assay outcomes as filed in PubChem BioAssay.
MEKK3 PB1 HTS = modulators (inhibitors or enhancers) of MEK5 binding to human MEKK3 PB1 domain. AID 1529. 290,000 compounds, 1.4% hits. binding response (% of control), % at 10 µM. bead-based flow cytometry, Alexa488-MEK5 binding to MEKK3; actives lie on both sides; 0 = blocked by unlabeled MEK5, 100 = vehicle. Q99759;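 active means binding response more than 3 SD above or below the average of its plate-row segment, actives on both sides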;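 further: Alexa488 bead fluorescence after subtracting the streptavidin-only scavenger bead signal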
Target sequence (Q99759 whole entry, looked up, the tested form may be a part): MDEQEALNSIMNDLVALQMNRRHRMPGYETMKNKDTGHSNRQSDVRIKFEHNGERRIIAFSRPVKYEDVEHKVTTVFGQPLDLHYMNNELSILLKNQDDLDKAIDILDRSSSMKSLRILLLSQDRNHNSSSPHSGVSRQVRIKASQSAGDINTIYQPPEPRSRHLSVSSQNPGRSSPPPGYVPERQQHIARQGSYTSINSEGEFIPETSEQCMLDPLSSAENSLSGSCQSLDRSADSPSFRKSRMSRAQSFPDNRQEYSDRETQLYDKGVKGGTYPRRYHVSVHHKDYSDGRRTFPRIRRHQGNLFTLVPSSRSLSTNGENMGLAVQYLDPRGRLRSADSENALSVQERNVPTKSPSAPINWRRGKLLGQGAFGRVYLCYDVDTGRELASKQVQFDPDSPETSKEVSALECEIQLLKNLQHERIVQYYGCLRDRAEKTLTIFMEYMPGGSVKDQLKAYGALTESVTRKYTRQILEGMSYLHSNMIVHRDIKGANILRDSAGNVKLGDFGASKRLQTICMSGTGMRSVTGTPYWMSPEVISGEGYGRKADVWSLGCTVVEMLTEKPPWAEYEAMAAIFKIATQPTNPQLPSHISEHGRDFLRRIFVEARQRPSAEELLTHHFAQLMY
MEKK2 mut-MEK5 = signal of MEK5 binding to mutant human MEKK2 PB1 domain; bead flow cytometry, Alexa488-MEK5 binding to MEKK2 mutant; percent response, % at 10 µM; 290,000 compounds, 0.35% hits; AID 1530; in the data active means percent response above about 24%, passing the limit was not always enough
Arbovirus anti = arbovirus infection inhibition | inhibition, % at 10 µM | AID 1251 | 200,000 compounds, 0.37% hits | arbovirus infection cell-based antiviral screen; in the data active means inhibition above about 30%
MEKK2wt PB1 HTS = raises or lowers MEK5 binding to wildtype human MEKK2 PB1 domain. AID 1531. bead flow cytometry, Alexa488-MEK5 binding to MEKK2 WT; actives lie on both sides. binding response (% of control), % at 10 µM. 290,000 compounds, 1.1% hits; in the data active means binding response below about 67% or above about 130%
Pf gamet viab = P. falciparum stage V gametocyte viability inhibition. P. falciparum stage V gametocytes, ATP luminescence, 24 h. AID 743093. inhibition, % at 10.9 µM. 150,000 compounds, 0.065% hits;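 active means inhibition above the mean plus 3 SD of compounds within the control limits, set per campaign, cut at about 38% in these data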;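 further: 0% = DMSO wells and 100% = medium only without gametocytes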
MEKK2wt confirm = raises or lowers MEK5 binding to wildtype human MEKK2, retest; AID 1892; shares compounds with MEKK3 PB1 HTS; 5,900 compounds, 2.4% hits; bead flow cytometry, Alexa488-MEK5 binding to MEKK2 WT; actives lie on both sides; binding response (% of control), % at 10 µM; in the data active means binding response below about 16% or above about 210%; inactive means in between
MEKK2mut-MEK5 = signal of MEK5 binding to mutant human MEKK2, retest; shares compounds with MEKK3 PB1 HTS; bead flow cytometry, Alexa488-MEK5 binding to MEKK2 mutant; percent response, % at 10 µM; 5,900 compounds, 2% hits; AID 1893; in the data active means percent response mostly above about 71%, no sharp cut-off; inactive means mostly below about 38%;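 further: higher means compound restores mutant binding toward wildtype level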
MEKK3-MEK5 inh = confirmation of inhibitors of MEK5 binding to human MEKK3 | 5,900 compounds, 1.8% hits | bead flow cytometry, Alexa488-MEK5 binding to MEKK3; active compounds read low | shares compounds with MEKK3 PB1 HTS | binding response (% of control), % at 10 µM | AID 1894;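 active means binding response below 72% of control, or above a set upper limit, though filed actives all read lower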;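 further: 100% = DMSO only wells and 0% = binding blocked by excess unlabeled MEK5; lower values mean stronger disruption of MEK5 binding to MEKK3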
The depositor's hits bear a star; [ ] = another dose, or the depositor's remark. Most compounds without a hit are left out; they make up all but 2.4% or so of the library.

CCOC(=O)c1sc2nc(CSc3ccccc3)nc(N3CCCN(C)CC3)c2c1C was read as MEKK3 PB1 HTS 130*, MEKK2 mut-MEK5 1, Arbovirus anti -33, MEKK2wt PB1 HTS 134, Pf gamet viab -7, MEKK2wt confirm 158, MEKK2mut-MEK5 21 and MEKK3-MEK5 inh 104.
C/C=C/c1ccc(OCC(O)CNCC(c2ccc(OC)cc2)N(C)C)c(OC)c1 (centres undefined) was read as MEKK3 PB1 HTS 111, MEKK2 mut-MEK5 19, MEKK2wt PB1 HTS 146*, MEKK2wt confirm 120, MEKK2mut-MEK5 7 and MEKK3-MEK5 inh 101.
`CCOc1ccccc1N(CC(=O)OC)S(=O)(=O)c1ccccc1` gave MEKK3 PB1 HTS 126*, MEKK2 mut-MEK5 6, Arbovirus anti -3, MEKK2wt PB1 HTS 121, MEKK2wt confirm 103, MEKK2mut-MEK5 1 and MEKK3-MEK5 inh 99.
Cc1ccc2cc(/C=C3\N=C(c4ccccc4)OC3=O)c(N3CCOCC3)nc2c1 was read as MEKK3 PB1 HTS 75*[inhibitor], MEKK2 mut-MEK5 -11, Arbovirus anti -6, MEKK2wt PB1 HTS 28*[inhibitor], MEKK2wt confirm 57, MEKK2mut-MEK5 -22 and MEKK3-MEK5 inh 93.
For COc1ccc(CCNC(=O)c2ccccc2NC(=O)C2=C(C)OCCS2)c(OC)c1 the results were MEKK3 PB1 HTS 99, MEKK2 mut-MEK5 -1 and MEKK2wt PB1 HTS 100.
`CC(=O)C1=C(C)NC(SCC(N)=O)=C(C#N)C1c1sccc1C` (centres undefined) gave MEKK3 PB1 HTS 76*[inhibitor], MEKK2 mut-MEK5 -12, Arbovirus anti 7, MEKK2wt PB1 HTS 84, Pf gamet viab 14, MEKK2wt confirm 110, MEKK2mut-MEK5 7 and MEKK3-MEK5 inh 107.
`COCCNC(=O)Cn1c(=O)n(Cc2ccc(C(=O)NCCc3ccc(OC)c(OC)c3)cc2)c(=O)c2ccccc21` gave MEKK3 PB1 HTS 37*[inhibitor], MEKK2 mut-MEK5 -18, Arbovirus anti 7, MEKK2wt PB1 HTS 45*[inhibitor], Pf gamet viab -12, MEKK2wt confirm 102, MEKK2mut-MEK5 4 and MEKK3-MEK5 inh 103.
`O=C(NCc1ccc(F)cc1)C1Cc2ccccc2CN1C(=O)c1ccco1` (centres undefined) gave MEKK3 PB1 HTS 69*[inhibitor], MEKK2 mut-MEK5 -2, Arbovirus anti 15, MEKK2wt PB1 HTS 84, MEKK2wt confirm 105, MEKK2mut-MEK5 7 and MEKK3-MEK5 inh 108.
For C/C=C/c1ccc(OCCOc2cc(C=O)ccc2OC)c(OC)c1 the results were MEKK3 PB1 HTS 104, MEKK2 mut-MEK5 13, Arbovirus anti 28, MEKK2wt PB1 HTS 107 and Pf gamet viab -17.
For CC(C)CCN(C(=S)Nc1cccc(F)c1)C(C)c1cccs1 (centres undefined) the results were MEKK3 PB1 HTS 46*[inhibitor], MEKK2 mut-MEK5 -13, Arbovirus anti 9, MEKK2wt PB1 HTS 59, Pf gamet viab -23, MEKK2wt confirm 104, MEKK2mut-MEK5 -5 and MEKK3-MEK5 inh 103.
Cc1ccc(NS(=O)(=O)c2cc([N+](=O)[O-])ccc2N/N=C/c2sc(N3CCOCC3)nc2-c2ccccc2)c(C)c1 was read as MEKK3 PB1 HTS 10*[inhibitor], MEKK2 mut-MEK5 49, Pf gamet viab 5, MEKK2wt confirm 106, MEKK2mut-MEK5 3 and MEKK3-MEK5 inh 102.
For CSc1nc2ccccc2n1Cc1cccc([N+](=O)[O-])c1 the results were MEKK3 PB1 HTS 152*, MEKK2 mut-MEK5 1, Arbovirus anti -11, MEKK2wt PB1 HTS 108, MEKK2wt confirm 100, MEKK2mut-MEK5 -5 and MEKK3-MEK5 inh 103.
Screening Cc1ccc(C(=O)Nc2ccc(NC(=O)c3ccc(C)o3)cc2)o1 returned MEKK3 PB1 HTS 104, MEKK2 mut-MEK5 3 and MEKK2wt PB1 HTS 99.
COCc1nnc(NS(=O)(=O)c2ccccc2)s1 was read as MEKK3 PB1 HTS 104, MEKK2 mut-MEK5 5, Arbovirus anti -1, MEKK2wt PB1 HTS 106 and Pf gamet viab -5.
